# Only some compounds are listed: those with a hit (about 12% of all), similar ones and a draw of the others.
# MARV entry inh – blocks Marburg virus binding to or entry into cells | Marburg virus pseudotyped entry inhibition, cell reporter | Potency, µM (top dose mostly 37.8 µM), without a hit: at the highest dose activity change, negative = inhibition, usual class: inhibitors | hit rate 1.8% among 300,000 | AID 540276; calls by dose curve; tested in HEK293 cells; further: potency means the concentration at half of the fitted maximal effect; on the % scale 0 is the no-effect control and ±100 the full control effect
# Shiga toxin inh – inhibitors of Shiga toxin in Vero cells; hit rate 9.2% among 290,000; AID 2315; inhibition, % at 38.7 µM; Vero cells, Shiga toxin protein synthesis inhibition reporter; in the data active means inhibition mostly above about 28%, no sharp cut-off; inactive means mostly below about 43%; further: 0% is about no effect
# Cycloheximide cs – affects cycloheximide protein synthesis inhibition readout, counter-screen | cell reporter, cycloheximide protein synthesis inhibition counterscreen | hit rate 12% among 300,000 | max response, %; in the data active means max response mostly above about 13%, no sharp cut-off; inactive means mostly below about 14%; further: read at 38.3 µM for the half of the compounds with a filed dose; 0% is about no effect
# Lassa entry inh – blocks Lassa virus binding to or entry into cells; Lassa virus pseudotype entry inhibition, cell reporter; Potency, µM (titrated, usually from 37.9 µM), for inactives: at the highest dose activity change, negative = inhibition, actives largely listed as inhibitors; hit rate 1.2% among 300,000; calls by dose curve; tested in HEK293 cells; further: potency means the concentration at half of the fitted maximal effect; on the % scale 0 is the no-effect control and ±100 the full control effect; nearly all actives have a fitted effect of over 50% in size
# Active calls of the source: *; ? = inconclusive; nt = no result given; + = active, no number; [ ] = dose if it differs, or a comment.
SMILES,MARV entry inh,Shiga toxin inh,Cycloheximide cs,Lassa entry inh
Cc1nc2c3cc(F)ccc3n(CCN3CCCCC3)c2s1,7.1µM*,-5,-2,-29%[46.1 µM]
COc1ccc(C(=O)NCCNc2nc3ccc(C)cc3cc2C#N)cc1,nt,34*,23*,nt
O=C(Nc1nnc(CCc2ccccc2)s1)c1ccccc1F,3%,41,26*,-15%
c1ccc(COc2ccc(Nc3ncnc4nc[nH]c34)cc2)cc1,nt,39,18,nt
Cc1nn(-c2ccccc2)c2nc(C3CC3)cc(C(=O)Nc3ccccc3F)c12,nt,nt,nt,-12%[46.1 µM]
COc1ccc(/C=C/C(=O)Oc2ccc(C)cc2)cc1,nt,40,1,nt
COc1ccccc1C/C(N)=N/OC(=O)/C=C/c1ccccc1,?,53*,22*,-22%
Cc1nc(SC(C)C(=O)NCC2CCCO2)c2cc(-c3ccccc3)sc2n1 (stereo not given),0.63µM*,nt,nt,0.5µM*
Cc1ccc(NC(=O)c2sc(Cl)nc2-c2ccccc2)cc1C,-7%,-22,-3,-14%
CN1C(=O)C2(c3ccccc31)N(C)CC(c1ccccn1)C21SC(=S)N(Cc2ccco2)C1=O (stereo not given),?,27,32*,0%
Cc1[nH]c(C)c(S(=O)(=O)N2CCN(c3ccc(Cl)cc3)CC2)c1C(=O)N1CCCC1,nt,-6,1,nt
COc1ccc(CNC(=O)c2nc(SC(C)C)ncc2Cl)cc1,8%[46.1 µM],nt,nt,-22%[46.1 µM]
N#C/C(=N\Nc1cccc(C(F)(F)F)c1)C(=O)c1ccsc1,nt,94*,68*,nt
CO/N=C(\Cn1ncc(N2CCCC2)c(Cl)c1=O)c1ccc(Cl)cc1,?,-18,-1,-18%
O=C(NCc1ccc(Cl)cc1Cl)C1CCN(S(=O)(=O)c2ccc3c(c2)OCCCO3)CC1,?,15,19*,?
Cc1ccccc1CS(=O)(=O)c1nnc([C@H](Cc2ccccc2)NC(=O)OC(C)(C)C)o1,?,20,40*,?
COc1ccc2nc(NC(=O)CN3CCN(C)CC3)sc2c1,3%,152*,46*,6%
NC(Cc1ccccc1)C(=O)N1CCCCC1 (stereo not given),-14%[46.1 µM],13,5,-1%[46.1 µM]
CC1Cc2cc(S(=O)(=O)NCCc3ccccc3)ccc2N1C(=O)C1CCC1 (stereo not given),nt,nt,nt,-21%[46.1 µM]
Cn1nc(Cc2n[nH]c(=S)n2C)c2ccccc2c1=O,4%[46.1 µM],-12,-3,-6%
COc1ccc(/C=N/N2CCN(c3ccccc3)CC2)cc1Br,nt,-17,2,nt
Cc1cc(C)c2cc(CN(Cc3ccco3)C(=O)NCc3ccccc3)c(=O)[nH]c2c1,2.8µM*,-9,3,?
COc1cc(SC)ccc1C(=O)NCCCOC(C)C,21%,14,13*,8%
Cc1cc(C)n(-c2ccc(C(=O)Nc3cccnc3Cl)cc2)n1,nt,13,5,nt
COc1ccc(-c2nnc(SCC(=O)Nc3ncc(C(F)(F)F)cc3Cl)n2CC(C)C)cc1,17%,-7,15*,-1%
SMILES,MARV entry inh,Shiga toxin inh,Cycloheximide cs,Lassa entry inh
NCC(=O)NCC(=O)OCc1ccccc1,nt,-2,-5,nt
CC1(c2ccc(OC(F)F)cc2)NC(=O)N(CC(=O)Nc2ccc3[nH]c(=O)[nH]c3c2)C1=O (stereo not given),-1%[46.1 µM],nt,nt,0%
Cc1ccc(N2CC(C(=O)O)CC2=O)cc1 (stereo not given),18%[46.1 µM],-7,1,-11%
Cc1ccc(NC(=O)CSc2nc(N)c3cc4c(nc3n2)CCCC4)cc1,?,+,33*,?
COc1c(S(=O)(=O)NCCCn2ccnc2)ccc(Cl)c1Cl,nt,-3,-2,nt
Cc1ccc2nc(NCCNC(=O)c3ccccc3)c(C#N)cc2c1,nt,nt,1,nt
CCOC(=O)Cc1csc(NC(=O)c2ccncc2)n1,?,7,-4,-8%
CCOCCCNC(=O)C(=O)Nc1c2c(nn1-c1ccc(OC)cc1)CSC2,nt,nt,nt,-27%[46.1 µM]
Clc1ccc(/C=N/Nc2nnc(Cl)c3ccccc23)cc1,0%,55*,18*,?
CSc1ncc(C(=O)NCc2cccc(C)c2)c(-c2ccccc2)n1,nt,nt,nt,-14%[46.1 µM]
CCc1nn2c(=O)cc(COC(=O)c3ccc(NC(=O)CCc4ccccc4)cc3)nc2s1,nt,nt,nt,10%[46.1 µM]
O=C(Nc1nnc(CCc2ccccc2)s1)c1ccc(F)cc1,10%,-2,-1,15%
COc1ccc(/C(C)=N/NC(=O)c2nnn(-c3nonc3N)c2CN(C)c2ccccc2)cc1,nt,13,8,nt
O=C(Cc1ccccc1[N+](=O)[O-])NCc1ccc2c(c1)OCO2,15%,69*,58*,19%
COc1ccc(NC(=O)NC2CCCCCCC2)c(OC)c1,nt,45*,30*,nt
Cc1ccc(NC(=O)c2cccc(S(=O)(=O)N3CCc4ccccc4C3)c2)nc1,-18%,nt,nt,-28%
Fc1ccc(Oc2nccc(-c3ccc(Cl)cc3)n2)cc1,21%[46.1 µM],36*,26*,?
O=C(/C=C/c1ccc2c(c1)OCCCO2)c1ccc2ccccc2c1O,?,40*,12*,15%
CCOc1cc(-c2ccccc2)nc(N)n1,?,106*,49*,17%
COC(=O)c1oc2ccccc2c1NC(=O)/C=C/C(=O)O,11%[46.1 µM],2,6,3%[46.1 µM]
CN1CCN(C(=O)c2ccccc2-c2nc(-c3ccc(Cl)cc3)no2)CC1,?,40,16,-2%
CC(C)=CCN1CCN(Cc2cnc(C)s2)CC1CCO (stereo not given),1%[46.1 µM],70*,43*,25%
CCOc1ccc(S(=O)(=O)NCC(c2ccc3c(c2)OCO3)N2CCN(C)CC2)cc1 (stereo not given),7.9µM*,nt,nt,?
COc1ccc(NC(=O)CCn2c(=O)c3cccn3c3cccnc32)c(OC)c1,nt,nt,nt,5%[46.1 µM]
Clc1ccc(-c2nc(/C=N/N3CCOCC3)c3ccccn23)cc1,?,63,30*,-18%[46.1 µM]
SMILES,MARV entry inh,Shiga toxin inh,Cycloheximide cs,Lassa entry inh
Oc1ccc(/C=N/Nc2ncnc3nc[nH]c23)cc1,nt,60,35*,nt
C#CCSc1nnc(-c2ccc(OC)cc2)o1,?,46,37*,-14%
CN(C(=O)c1ccoc1)c1ccccc1I,nt,25,-3,nt
Cc1nc(C)c(/C(O)=C/c2nc3ccccc3oc2=O)s1,?,-3,22*,0%
COc1ccc(-c2c(C)nn3c(NC4CCCC4)cc(C)nc23)cc1OC,nt,-9,0,nt
Cc1cc(C(F)F)n2nc(C(=O)Nc3ccc(F)c(Cl)c3)nc2n1,?,nt,nt,13%[46.1 µM]
CCCn1c(N)c(N(CCOC)C(=O)c2cc3c(s2)CCCCC3)c(=O)[nH]c1=O,-16%,-11,-3,15%
Cc1ccc2c(c1)c1nnc(SCC(=O)Nc3ccc(N(C)C)cc3)nc1n2CC(=O)O,nt,-2,6,nt
Cc1cc(NCc2ccccn2)nc2ccccc12,-2%,7,21*,17%
CN(CCCC1CCCC1)C(=O)c1cc(COc2c(F)cccc2F)on1,1%,-5,-3,?
O=C(O)c1ccccc1Nc1ccc([N+](=O)[O-])cc1,0.5µM*,32,27*,1.1µM*
COc1ccc(-n2nc([N+](=O)[O-])c(=NCCc3ccc(Cl)cc3)n2O)cc1,19%,-4,16,3%
Cc1ccc2[nH]cc(CCNC(=O)Nc3ccccc3)c2c1,2%,-9,12*,?

# Bioassay records: PubChem BioAssay, National Center for Advancing Translational Sciences (NCATS)
